± gives the standard deviation of the averaged measurements. Of roughly 6,200 targets only a part is listed; those with the largest changes were picked by preference.
What was measured:
Experiment in all cases: NP40-soluble protein abundance relative to vehicle (solubility fold change) (ratio); higher = more soluble protein in presence of AMP-PNP
[1] = molecular target: T1, KIAA0319L (UniProt Q8IZA0)
T1 sequence (whole entry): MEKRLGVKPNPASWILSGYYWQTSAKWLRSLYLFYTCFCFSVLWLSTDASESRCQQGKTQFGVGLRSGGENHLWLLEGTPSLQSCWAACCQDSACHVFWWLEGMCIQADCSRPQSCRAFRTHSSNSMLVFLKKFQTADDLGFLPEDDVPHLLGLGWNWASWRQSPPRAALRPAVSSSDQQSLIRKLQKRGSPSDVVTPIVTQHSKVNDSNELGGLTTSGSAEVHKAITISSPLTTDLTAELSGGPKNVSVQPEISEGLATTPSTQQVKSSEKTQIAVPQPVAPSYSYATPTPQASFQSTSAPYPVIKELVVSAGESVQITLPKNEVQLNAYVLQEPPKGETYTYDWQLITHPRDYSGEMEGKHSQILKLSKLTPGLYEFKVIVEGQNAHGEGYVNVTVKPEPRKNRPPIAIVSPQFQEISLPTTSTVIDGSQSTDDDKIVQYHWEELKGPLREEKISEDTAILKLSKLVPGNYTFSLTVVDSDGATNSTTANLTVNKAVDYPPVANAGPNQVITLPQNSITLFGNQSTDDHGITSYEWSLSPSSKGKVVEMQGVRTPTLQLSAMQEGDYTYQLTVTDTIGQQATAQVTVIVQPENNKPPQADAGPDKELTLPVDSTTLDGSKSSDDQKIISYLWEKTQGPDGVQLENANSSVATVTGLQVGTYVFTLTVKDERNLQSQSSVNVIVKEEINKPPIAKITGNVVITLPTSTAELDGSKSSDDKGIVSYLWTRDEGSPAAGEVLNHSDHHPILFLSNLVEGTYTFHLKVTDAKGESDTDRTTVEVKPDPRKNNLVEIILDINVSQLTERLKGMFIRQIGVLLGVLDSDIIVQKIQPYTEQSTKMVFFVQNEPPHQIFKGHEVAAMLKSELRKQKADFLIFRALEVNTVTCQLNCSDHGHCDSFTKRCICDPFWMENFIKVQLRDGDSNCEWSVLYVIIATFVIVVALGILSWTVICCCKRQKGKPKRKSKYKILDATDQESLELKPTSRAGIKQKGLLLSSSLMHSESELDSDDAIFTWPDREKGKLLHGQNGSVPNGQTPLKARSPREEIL
Outline: (§1)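 Data come from three independent experiments in which Dounce-homogenised Jurkat crude lysate was treated at eight concentrations from 0.1 to 10 mM. Treatment ran 10 min at room temperature and then 3 min at 37 °C, after which 0.8% NP40 and benzonase were added for 60 min at 4 °C before ultracentrifugation. The supernatant underwent TMT labelling and LC-MS/MS, and vsn-normalised intensities were expressed as fold change against the detergent-processed vehicle in each replicate.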

[2] = molecular target: T2, NUFIP2 (UniProt Q7Z417)
T2 sequence (whole entry): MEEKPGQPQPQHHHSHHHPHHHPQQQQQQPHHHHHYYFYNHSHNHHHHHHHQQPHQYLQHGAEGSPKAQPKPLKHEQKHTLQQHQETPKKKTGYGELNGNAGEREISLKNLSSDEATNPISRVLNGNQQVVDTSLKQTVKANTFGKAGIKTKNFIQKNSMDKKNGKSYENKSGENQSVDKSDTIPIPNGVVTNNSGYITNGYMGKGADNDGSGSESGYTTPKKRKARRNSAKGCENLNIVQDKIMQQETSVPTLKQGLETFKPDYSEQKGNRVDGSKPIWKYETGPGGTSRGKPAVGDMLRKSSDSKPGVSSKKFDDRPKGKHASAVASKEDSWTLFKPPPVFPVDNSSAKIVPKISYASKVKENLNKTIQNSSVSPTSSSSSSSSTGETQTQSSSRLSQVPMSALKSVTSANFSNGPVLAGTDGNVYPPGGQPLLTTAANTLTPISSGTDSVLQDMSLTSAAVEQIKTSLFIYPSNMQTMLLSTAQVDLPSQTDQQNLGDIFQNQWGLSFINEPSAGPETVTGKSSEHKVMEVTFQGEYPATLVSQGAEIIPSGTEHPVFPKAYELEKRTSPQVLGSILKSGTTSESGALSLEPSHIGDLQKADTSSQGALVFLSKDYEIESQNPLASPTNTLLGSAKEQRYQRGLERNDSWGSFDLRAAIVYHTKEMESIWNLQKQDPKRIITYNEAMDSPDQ
Outline: as §1

[3] = molecular target: T3, PINX1 (UniProt Q96BK5)
T3 sequence (whole entry): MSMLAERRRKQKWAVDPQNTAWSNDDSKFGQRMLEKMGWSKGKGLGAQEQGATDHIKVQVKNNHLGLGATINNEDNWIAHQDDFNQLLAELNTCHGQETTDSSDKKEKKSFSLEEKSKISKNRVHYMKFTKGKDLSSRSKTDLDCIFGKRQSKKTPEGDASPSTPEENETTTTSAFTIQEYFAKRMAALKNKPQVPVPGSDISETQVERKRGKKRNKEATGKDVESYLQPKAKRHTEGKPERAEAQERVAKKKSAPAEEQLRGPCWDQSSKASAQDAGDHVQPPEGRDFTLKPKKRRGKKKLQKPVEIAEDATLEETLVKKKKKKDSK
Outline: as §1

[4] = molecular target: T4, TTF1 (UniProt Q15361)
T4 sequence (whole entry): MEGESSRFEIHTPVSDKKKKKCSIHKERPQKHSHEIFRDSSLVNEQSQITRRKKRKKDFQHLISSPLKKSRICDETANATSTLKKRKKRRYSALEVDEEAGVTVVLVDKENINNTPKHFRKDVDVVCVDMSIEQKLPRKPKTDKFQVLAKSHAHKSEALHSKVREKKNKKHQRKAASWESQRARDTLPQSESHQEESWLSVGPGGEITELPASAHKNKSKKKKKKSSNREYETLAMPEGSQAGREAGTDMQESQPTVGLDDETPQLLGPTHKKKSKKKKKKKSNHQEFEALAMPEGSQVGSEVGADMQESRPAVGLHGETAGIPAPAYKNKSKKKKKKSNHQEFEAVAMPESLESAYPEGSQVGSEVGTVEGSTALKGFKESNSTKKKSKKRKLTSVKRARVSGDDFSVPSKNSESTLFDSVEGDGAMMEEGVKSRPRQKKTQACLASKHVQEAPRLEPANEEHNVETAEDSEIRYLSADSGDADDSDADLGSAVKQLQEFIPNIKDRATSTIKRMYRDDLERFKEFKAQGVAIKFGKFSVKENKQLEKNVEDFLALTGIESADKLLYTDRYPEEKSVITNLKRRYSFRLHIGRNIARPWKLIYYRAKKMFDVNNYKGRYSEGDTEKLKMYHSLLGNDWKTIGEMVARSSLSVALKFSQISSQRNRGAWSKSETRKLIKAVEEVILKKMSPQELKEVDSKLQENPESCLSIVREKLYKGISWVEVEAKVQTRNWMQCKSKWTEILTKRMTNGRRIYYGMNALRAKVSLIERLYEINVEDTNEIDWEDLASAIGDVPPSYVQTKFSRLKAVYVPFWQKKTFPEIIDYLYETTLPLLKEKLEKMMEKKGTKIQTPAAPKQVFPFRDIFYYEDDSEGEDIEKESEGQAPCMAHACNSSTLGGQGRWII
Outline: as §1

[5] = molecular target: T5, UniProt Q147X3|Q147X3-2
T5 sequence (whole entry): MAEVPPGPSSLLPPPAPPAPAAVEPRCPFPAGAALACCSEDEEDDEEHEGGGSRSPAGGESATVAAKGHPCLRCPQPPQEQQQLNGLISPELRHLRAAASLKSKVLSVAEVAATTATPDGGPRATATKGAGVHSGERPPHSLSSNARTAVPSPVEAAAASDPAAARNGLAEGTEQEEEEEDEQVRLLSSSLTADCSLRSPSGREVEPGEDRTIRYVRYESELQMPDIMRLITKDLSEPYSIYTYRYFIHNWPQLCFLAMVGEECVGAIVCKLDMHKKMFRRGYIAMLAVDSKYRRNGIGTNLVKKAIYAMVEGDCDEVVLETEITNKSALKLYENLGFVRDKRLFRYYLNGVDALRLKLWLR
Outline: as §1

Nc1ncnc2c1ncn2[C@@H]1O[C@H](COP(=O)(O)OP(=O)(O)NP(=O)(O)O)[C@@H](O)[C@H]1O [adenylyl imidodiphosphate]
NP40-soluble protein abundance ([1]; concentration: 1mM): 1.01 ± 0.014 | NP40-soluble protein abundance ([1]; concentration: 2mM): 1.03 ± 0.033 | NP40-soluble protein abundance ([1]; concentration: 4mM): 0.977 ± 0.025 | NP40-soluble protein abundance ([1]; concentration: 6mM): 0.969 ± 0.034 | NP40-soluble protein abundance ([1]; concentration: 8mM): 0.976 ± 0.017 | NP40-soluble protein abundance ([1]; concentration: 10mM): 0.9945 ± 0.0054 | NP40-soluble protein abundance ([2]; concentration: 1mM): 1.11 ± 0.029 | NP40-soluble protein abundance ([2]; concentration: 2mM): 1.22 ± 0.066 | NP40-soluble protein abundance ([2]; concentration: 4mM): 1.24 ± 0.023 | NP40-soluble protein abundance ([2]; concentration: 6mM): 1.26 ± 0.14 | NP40-soluble protein abundance ([2]; concentration: 8mM): 1.27 ± 0.14 | NP40-soluble protein abundance ([2]; concentration: 10mM): 1.37 ± 0.12 | NP40-soluble protein abundance ([3]; concentration: 1mM): 1.15 ± 0.053 | NP40-soluble protein abundance ([3]; concentration: 2mM): 1.27 ± 0.034 | NP40-soluble protein abundance ([3]; concentration: 4mM): 1.36 ± 0.09 | NP40-soluble protein abundance ([3]; concentration: 6mM): 1.51 ± 0.057 | NP40-soluble protein abundance ([3]; concentration: 8mM): 1.59 ± 0.083 | NP40-soluble protein abundance ([3]; concentration: 10mM): 1.8 ± 0.079 | NP40-soluble protein abundance ([4]; concentration: 1mM): 0.967 ± 0.024 | NP40-soluble protein abundance ([4]; concentration: 2mM): 0.963 ± 0.024 | NP40-soluble protein abundance ([4]; concentration: 4mM): 0.957 ± 0.025 | NP40-soluble protein abundance ([4]; concentration: 6mM): 0.96 ± 0.046 | NP40-soluble protein abundance ([4]; concentration: 8mM): 0.912 ± 0.02 | NP40-soluble protein abundance ([4]; concentration: 10mM): 0.949 ± 0.045 | NP40-soluble protein abundance ([5]; concentration: 1mM): 0.992 ± 0.016 | NP40-soluble protein abundance ([5]; concentration: 2mM): 0.971 ± 0.025 | NP40-soluble protein abundance ([5]; concentration: 4mM): 1.01 ± 0.059 | NP40-soluble protein abundance ([5]; concentration: 6mM): 1.03 ± 0.046 | NP40-soluble protein abundance ([5]; concentration: 8mM): 0.99 ± 0.023 | NP40-soluble protein abundance ([5]; concentration: 10mM): 1 ± 0.025
